Where a name gives a salt, the structure may show the parent alone.

The first assay has as its system Saccharomyces cerevisiae. Nature of the assay: fraction of cells in G1 phase (DNA content, flow cytometry); higher = more cells with unreplicated DNA (G1 delay). Conditions: temperature: 30 C; YPD; BY4741 PDR5+ SNQ2+; drug added to: actively dividing cells; 4.33 h. The protocol:
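S. cerevisiae cultures in YPD at 30°C were treated with each drug of the Enzo FDA-approved library at 20 µg/ml (final µM given per drug). Cells were fixed after 6–7 h (S1) or 6 h (S2), or after 4.33 h for BY4741 (S3), then stained with SYTOX Green. %G1 is the Dean-Jett-Fox G1 peak area divided by the G1+G2/M peak areas, written as a fraction and averaged over at least two independent experiments. DMSO reference: mean ~0.49; >0.60 is called High G1 and <0.3876 Low G1. Scale: lower means mitotic delay.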
(In general: A flow cytometer gives signals particle by particle.)
Regarding `NC1CCN(c2c(F)cc3c(=O)c(C(=O)O)cn(C4CC4)c3c2Cl)C1` (stereo not given) [Clinafloxacin HCl] (54.6755 µM), the “fraction of cells in G1 phase” value is 0.359. Still for that read-out and setting: the same measure for `CC(C(O)c1ccc(O)cc1)N1CCC(Cc2ccccc2)CC1` (stereo not given) [Ifenprodil] (61.4525 µM): 0.41. For the compound `COC(=O)[C@H](c1ccccc1Cl)N1CCc2sccc2C1` [Clopidogrel sulfate] (62.1449 µM), the “fraction of cells in G1 phase” value was 0.459.

The assay is the same for the next values; noted with them: temperature: 30 C; YPD; JTY2953 pdr5 snq2 (sensitized); drug added to: actively dividing cells; 6 h.
With `COC(=O)C1=C(C)NC(C)=C(C(=O)OCCCN2CCC(c3ccccc3)(c3ccccc3)CC2)[C@H]1c1cccc([N+](=O)[O-])c1` [Niguldipine HCl] (30.9502 µM), the “fraction of cells in G1 phase” value came to 0.389.

For the compound `CCN(CC)CCOc1ccc(C(=C(Cl)c2ccccc2)c2ccccc2)cc1` [Clomiphene citrate] (49.2645 µM), the “fraction of cells in G1 phase” value was 0.388. Take `COc1cccc2c1C(=O)c1c(O)c3c(c(O)c1C2=O)C[C@@](O)(C(=O)CO)C[C@@H]3O[C@H]1C[C@H](N)[C@H](O)[C@H](C)O1` [Doxorubicin HCl] (34.4828 µM): the “fraction of cells in G1 phase” value was 0.618. On to `CC(C(O)c1ccc(O)cc1)N1CCC(Cc2ccccc2)CC1` (stereo not given) [Ifenprodil] (61.4525 µM), for which the “fraction of cells in G1 phase” value worked out at 0.694. `COC(=O)[C@H](c1ccccc1Cl)N1CCc2sccc2C1` [Clopidogrel sulfate] (62.1449 µM): the “fraction of cells in G1 phase” value turned out to be 0.719.

The assay is the same for the next values; noted with them: temperature: 30 C; YPD; JTY2953 pdr5 snq2 (sensitized); drug added to: cultures diluted from stationary phase; 6-7 h.
As to `CCCC(CCC)C(=O)O` [Valproic acid] (138.681 µM), the “fraction of cells in G1 phase” value amounted to 0.541. The same measure, in the same setting: in the case of `COc1ccc(Cl)cc1C(=O)NCCc1ccc(S(=O)(=O)NC(=O)NC2CCCCC2)cc1` [Glyburide] (40.4847 µM) it was 0.531; in that of `COc1cc([C@@H]2c3cc4c(cc3[C@@H](O[C@@H]3O[C@@H]5CO[C@@H](C)O[C@H]5[C@H](O)[C@H]3O)[C@H]3COC(=O)[C@H]23)OCO4)cc(OC)c1O` [Etoposide] (33.9806 µM), 0.496; in that of `COC(=O)C1=C(C)NC(C)=C(C(=O)OC)C1c1ccccc1[N+](=O)[O-]` [Nifedipine] (57.7463 µM), 0.551. The same measure, in the same setting: the same measure for `NC1CCN(c2c(F)cc3c(=O)c(C(=O)O)cn(C4CC4)c3c2Cl)C1` (stereo not given) [Clinafloxacin HCl] (54.6755 µM): 0.254. Turning to `CC(C)NCC(O)COc1cccc2[nH]ccc12` (stereo not given) [Pindolol] (80.5387 µM), the “fraction of cells in G1 phase” value was determined as 0.515. The same measure, in the same setting: the same measure for `C[C@H](N[C@@H](CCc1ccccc1)C(=O)O)C(=O)N1CCC[C@H]1C(=O)O` [Enalaprilat] (57.4049 µM): 0.491.

Take `COC(=O)C1=C(C)NC(C)=C(C(=O)OCCCN2CCC(c3ccccc3)(c3ccccc3)CC2)[C@H]1c1cccc([N+](=O)[O-])c1` [Niguldipine HCl] (30.9502 µM): the “fraction of cells in G1 phase” value turned out to be 0.684.

With `CNC1(C)C2CCC(C2)C1(C)C` (stereo not given) [Mecamylamine HCl] (119.548 µM), the “fraction of cells in G1 phase” value was determined as 0.486. As to `Nc1c2c(nc3ccccc13)CCCC2` [Tacrine HCl] (100.873 µM), the “fraction of cells in G1 phase” value stood at 0.541. In the case of `CCCCCN(CCCCC)C(=O)C(CCC(=O)O)NC(=O)c1ccc(Cl)c(Cl)c1` (stereo not given) [Lorglumide] (43.5334 µM), the “fraction of cells in G1 phase” value was determined as 0.482.

As to `CCOC(=O)C1=C[C@@H](OC(CC)CC)[C@H](NC(C)=O)[C@@H](N)C1` [Oseltamivir] (64.0179 µM), the “fraction of cells in G1 phase” value came out at 0.472. The same measure, in the same setting: in the case of `CC(=O)OCC(=O)NCCCOc1cccc(CN2CCCCC2)c1` [Roxatidine acetate HCl] (57.3977 µM) it was 0.461. With `O=C(NC(Cc1cc(=O)[nH]c2ccccc12)C(=O)O)c1ccc(Cl)cc1` (stereo not given) [Rebamipide] (53.9381 µM), the “fraction of cells in G1 phase” value was 0.473. As for `COc1ccc(CN(CCN(C)C)c2ccccn2)cc1` [Mepyramine maleate] (70.079 µM), the “fraction of cells in G1 phase” value amounted to 0.495. Regarding `CN1CCN(c2c(F)cc3c(=O)c(C(=O)O)cn(CCF)c3c2F)CC1` [Fleroxacin] (54.1497 µM), the “fraction of cells in G1 phase” value turned out to be 0.479. Regarding `COc1ccnc(C[S+]([O-])c2nc3cc(OC(F)F)ccc3[nH]2)c1OC` (stereo not given) [Pantoprazole] (52.168 µM), the “fraction of cells in G1 phase” value is 0.484.

Regarding `CCOC(=O)c1ncn2c1CN(C)C(=O)c1cc(F)ccc1-2` [Flumazenil] (65.9423 µM), the “fraction of cells in G1 phase” value was found to be 0.507. Regarding `CCN(CC)CCOc1ccc(C(=C(Cl)c2ccccc2)c2ccccc2)cc1` [Clomiphene citrate] (49.2645 µM), the “fraction of cells in G1 phase” value came to 0.88. For the compound `CC(=O)NC[C@H]1CN(c2ccc(N3CCOCC3)c(F)c2)C(=O)O1` [Linezolid] (59.2849 µM), the “fraction of cells in G1 phase” value came out at 0.526. For the compound `COC(=O)Nc1nc2cc(Sc3ccccc3)ccc2[nH]1` [Fenbendazole] (66.8106 µM), the “fraction of cells in G1 phase” value stood at 0.421.

For the compound `CN(C)CCC[C@@]1(c2ccc(F)cc2)OCc2cc(C#N)ccc21` [Escitalopram] (61.652 µM), the “fraction of cells in G1 phase” value is 0.496.

In the case of `CN(C/C=C/C#CC(C)(C)C)Cc1cccc2ccccc12` [Terbinafine HCl] (68.6247 µM), the “fraction of cells in G1 phase” value turned out to be 0.5. Regarding `CN1CCN(c2c(F)cc3c(=O)c(C(=O)O)cn4c3c2SCC4)CC1` [Rufloxacin] (55.0337 µM), the “fraction of cells in G1 phase” value stood at 0.466.

For `COc1cccc2c1C(=O)c1c(O)c3c(c(O)c1C2=O)C[C@@](O)(C(=O)CO)C[C@@H]3O[C@H]1C[C@H](N)[C@H](O)[C@H](C)O1` [Doxorubicin HCl] (34.4828 µM), the “fraction of cells in G1 phase” value amounted to 0.64. `Cc1nc2n(c(=O)c1CCN1CCC(c3noc4cc(F)ccc34)CC1)CCCC2` [Risperidone] (48.7216 µM): the “fraction of cells in G1 phase” value is 0.472. Consider `COCc1c(C(C)C)nc(C(C)C)c(/C=C/[C@@H](O)C[C@@H](O)CC(=O)O)c1-c1ccc(F)cc1` [Cerivastatin] (43.5196 µM), for which the “fraction of cells in G1 phase” value came to 0.448. Turning to `C[C@]12C=CC(=O)C=C1CC[C@@H]1[C@@H]2[C@@H](O)C[C@@]2(C)[C@H]1CC[C@]2(O)C(=O)CO` [Prednisolone] (55.4855 µM), the “fraction of cells in G1 phase” value was determined as 0.466.

Regarding `CC[C@@]1(O)C(=O)OCc2c1cc1n(c2=O)Cc2cc3cc(O)ccc3nc2-1` [10-hydroxycamptothecin] (54.8906 µM), the “fraction of cells in G1 phase” value was found to be 0.499. For `CCC1=C[C@@H]2CN(C1)Cc1c([nH]c3ccccc13)[C@@](C(=O)OC)(c1cc3c(cc1OC)N(C)[C@H]1[C@@](O)(C(=O)OC)[C@H](OC(C)=O)[C@]4(CC)C=CCN5CC[C@]31[C@@H]54)C2` [Vinorelbine] (25.6755 µM), the “fraction of cells in G1 phase” value came to 0.481. As for `CC(C(O)c1ccc(O)cc1)N1CCC(Cc2ccccc2)CC1` (stereo not given) [Ifenprodil] (61.4525 µM), the “fraction of cells in G1 phase” value stood at 0.61.

For `COC(=O)[C@H](c1ccccc1Cl)N1CCc2sccc2C1` [Clopidogrel sulfate] (62.1449 µM), the “fraction of cells in G1 phase” value turned out to be 0.642.

The values above are taken from the supplement of paper PMC3342239.
